This experiment addresses HLA-C*04:01. In words: thermal melting temperature (Tm) of peptide-HLA complex; higher = more thermostable pHLA complex. The protocol: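 Endogenous HLA-C*04:01 ligands were detected in the thermostability assays of both the C1R-A*02:01 and C1R-B*07:02 lines. Lysates were heated 10 min at 37-73 °C and pHLA immunoprecipitated with W6/32. Peptides were quantified by DIA-MS and Tm was taken from a logistic sigmoid fit.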

These results are taken from the supplement of paper PMC7726561.

For HYDEQQNFF, the thermal melting temperature came out at 53.5 °C (C1R-A*02:01) and 53.3 °C (C1R-B*07:02).
The like results for FFEEFGKL were, in that order, 44.3 °C and 46.5 °C.
The like results for YFDDLKGEM were, in that order, 57.9 °C and 59.4 °C.
The matching figures for AFDLSQVLF: 56.1 °C and 56.5 °C.
Turning to SFDTGFTSF, the thermal melting temperature by setting is: (C1R-A*02:01) 48.1 °C; (C1R-B*07:02) 46.1 °C.
The like results for KFDPVGEIL were, in that order, 55.9 °C and 54.9 °C.
Take FLDLTEQEF: the thermal melting temperature (C1R-A*02:01) came to 59.8 °C and the thermal melting temperature (C1R-B*07:02) amounted to 60.6 °C.
The matching figures for SFDLLPREF: 54.7 °C and 55.9 °C.
Consider NYDEHISNF, for which the thermal melting temperature by setting is: (C1R-A*02:01) 44.8 °C; (C1R-B*07:02) 48.9 °C.
The like results for SFDPSRTF were, in that order, 53.7 °C and 52.8 °C.
SFDSALQSV: the thermal melting temperature is, setting by setting: (C1R-A*02:01) 56.4 °C; (C1R-B*07:02) 60.7 °C.
The matching figures for MFDKDVVML: 48.9 °C and 54.6 °C.
With TYDLQESNV, the thermal melting temperature reads like this: (C1R-A*02:01) 57.5 °C; (C1R-B*07:02) 55.5 °C.
The like results for NFDDIKNGL were, in that order, 52.1 °C and 50.4 °C.
The like results for IFDRVLTEL were, in that order, 51.3 °C and 54.7 °C.
For the sequence IFDQSGTYL, the thermal melting temperature reads like this: (C1R-A*02:01) 53.4 °C; (C1R-B*07:02) 56.4 °C.
The matching figures for VFDPVTKL: 48.3 °C and 48.6 °C.
The matching figures for SYDPTIENTF: 54.9 °C and 58.1 °C.
The matching figures for FWDPSVNLF: 53.7 °C and 52.4 °C.
Take LYDLVTEKM: the thermal melting temperature reads like this: (C1R-A*02:01) 56.2 °C; (C1R-B*07:02) 60.7 °C.
The matching figures for TFDVAPSRLDF: 60.1 °C and 62.2 °C.
The like results for SWDIVVQRV were, in that order, 46.9 °C and 49 °C.
On to HYDPATEEF, for which the thermal melting temperature runs as follows: (C1R-A*02:01) 60.2 °C; (C1R-B*07:02) 58.2 °C.
The matching figures for FYEPQKGSIYL: 60.5 °C and 62.1 °C.
The matching figures for TFDLTVVSY: 53.5 °C and 61.8 °C.
Consider VFDTAIAHL, for which the thermal melting temperature is 59 °C (C1R-A*02:01) and 58.7 °C (C1R-B*07:02).
As to FYDLYGGEKF, the thermal melting temperature is, setting by setting: (C1R-A*02:01) 48.8 °C; (C1R-B*07:02) 48.5 °C.
AWDKEPVLV: the thermal melting temperature was determined as 57.8 °C (C1R-A*02:01) and 57.6 °C (C1R-B*07:02).
The like results for NFDNILNSF were, in that order, 56.8 °C and 58.7 °C.
The matching figures for VFDKTLAEL: 58.9 °C and 59.1 °C.
The matching figures for IFDGNVAHI: 59.7 °C and 59 °C.
On to VFDVTAPNTF, for which the thermal melting temperature is 56.1 °C (C1R-A*02:01) and 61.1 °C (C1R-B*07:02).
The like results for IYDEVVKL were, in that order, 54.3 °C and 51.6 °C.
The like results for AHDVDPIEL were, in that order, 45.7 °C and 46.9 °C.
As to TFDVSILTI, the thermal melting temperature runs as follows: (C1R-A*02:01) 44.9 °C; (C1R-B*07:02) 47.2 °C.
The matching figures for AWEERETIL: 57.8 °C and 56.3 °C.
The like results for MPDDLLTTL were, in that order, 53.1 °C and 63.4 °C.
Turning to VLDDKDYFL, the thermal melting temperature came out at 57 °C (C1R-A*02:01) and 42.4 °C (C1R-B*07:02).
The like results for LFDDIDHNM were, in that order, 52.6 °C and 53.7 °C.
In turn, VFPKEPVEL showed a thermal melting temperature (C1R-A*02:01) of 52.4 °C and a thermal melting temperature (C1R-B*07:02) of 52.2 °C.
The like results for LFDLGGQYL were, in that order, 48.8 °C and 44.5 °C.
Turning to QYDEAVAQF, the thermal melting temperature reads like this: (C1R-A*02:01) 56.7 °C; (C1R-B*07:02) 59.2 °C.
The like results for IYDVQHANL were, in that order, 50.7 °C and 53 °C.
The like results for TFDSTIHF were, in that order, 55.9 °C and 58 °C.
The matching figures for RFDESMQVF: 55.9 °C and 58.5 °C.
VYDPSLKTLL returned a thermal melting temperature (C1R-A*02:01) of 52.3 °C and a thermal melting temperature (C1R-B*07:02) of 52.4 °C.
The like results for TFDPMTRQI were, in that order, 54.1 °C and 57 °C.
